Screening data as filed in PubChem.
PfHsp40 yeast: restores yeast growth despite PfHsp40 toxicity. S. cerevisiae expressing PfHsp40, growth rescue, ATP luminescence. growth rescue, % at 12.5 µM. hit rate 0.68% among 340,000. AID 504582; in the data active = growth rescue above about 28%, passing the limit was not always enough;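 also: yeast W303a lacking pdr1 and pdr3 grown in galactose medium; growth measured after three days at 30 °C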
BJeLR lethal: BJeLR cell viability loss; hit rate 0.17% among 300,000; AID 1554; BJeLR (HRASV12) viability, CellTiter-Glo ATP luminescence, 48 h; inhibition, % (no concentration beside the values); in the data active = inhibition above about 50%
RecA intein inh: inhibitors of M. tuberculosis RecA intein splicing; P9WHJ3; cell-free RecA intein splicing, fluorescence; inhibition, % (concentration not given with the values); hit rate 0.75% among 290,000; in the data active = inhibition above about 30%;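 also: 0% = vehicle wells and 100% = reference inhibitor control wells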
Target sequence (P9WHJ3 whole entry, looked up): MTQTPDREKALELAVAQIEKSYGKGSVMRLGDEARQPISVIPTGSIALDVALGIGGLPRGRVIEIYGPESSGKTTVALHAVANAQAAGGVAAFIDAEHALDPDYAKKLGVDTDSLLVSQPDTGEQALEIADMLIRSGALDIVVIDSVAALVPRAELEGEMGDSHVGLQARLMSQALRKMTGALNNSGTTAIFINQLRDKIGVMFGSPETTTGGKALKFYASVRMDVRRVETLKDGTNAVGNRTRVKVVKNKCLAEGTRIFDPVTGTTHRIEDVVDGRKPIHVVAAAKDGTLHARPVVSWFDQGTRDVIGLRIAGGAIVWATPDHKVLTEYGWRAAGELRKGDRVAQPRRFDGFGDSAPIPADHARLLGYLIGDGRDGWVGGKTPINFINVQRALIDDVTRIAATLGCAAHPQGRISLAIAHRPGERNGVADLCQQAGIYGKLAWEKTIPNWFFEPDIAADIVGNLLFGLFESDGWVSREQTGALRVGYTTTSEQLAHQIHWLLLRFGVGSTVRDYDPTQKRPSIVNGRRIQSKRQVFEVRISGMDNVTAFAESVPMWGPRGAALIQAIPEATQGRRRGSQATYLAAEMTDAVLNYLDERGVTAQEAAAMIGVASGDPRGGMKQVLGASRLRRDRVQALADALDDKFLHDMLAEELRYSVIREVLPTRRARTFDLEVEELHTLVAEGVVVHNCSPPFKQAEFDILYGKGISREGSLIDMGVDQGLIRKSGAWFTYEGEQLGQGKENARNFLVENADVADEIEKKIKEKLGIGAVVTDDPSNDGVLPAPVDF
PrPC TRFRET: reduces human prion protein on the cell surface. inhibition, % at 13.8 µM. hit rate 0.43% among 370,000. cell surface PrPC, TR-FRET read-out. P04156; in the data active = inhibition above about 24%; also: 0% = median of the test wells and 100% = reference compound wells
PriA SSB inh: inhibitors of Klebsiella pneumoniae PriA binding to SSB C-terminal tail; hit rate 0.6% among 430,000; AlphaScreen SSBct-PriA binding, biotinylated peptide; AID 1272365; inhibition, % at 33 µM; in the data active = inhibition mostly above about 37%, no sharp cut-off; inactive = mostly below about 20%;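 also: plate controls were negative control peptide for no effect and reference peptide for full effect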
PrP 5UTR inh: inhibition of PrP 5' UTR reporter expression; inhibition, % (concentration not given with the values); hit rate 0.35% among 340,000; AID 488862; cell-based PrP 5' UTR mRNA reporter, plate reader; in the data active = inhibition above about 52%; also: 0 = median of the neutral control wells
* hit, by the source's call; ! = repeats disagree. Rows were chosen to be rich in hits. Some 1.9% of all compounds tested hit in one or more screens of this group.

O=[N+]([O-])c1ccc(C=NNc2ccc3ccccc3c2)o1 was read as PriA SSB inh 55.3*.
For COC(=O)C/C=N/N=C1NC(=O)/C(=C/C(=O)O)S1 the results were PriA SSB inh inactive.
For CCC(=O)c1ccc(CCCCCC(=O)O)s1 the results were PfHsp40 yeast -1.3, BJeLR lethal 2.7, RecA intein inh 2.4, PrPC TRFRET 18.4, PriA SSB inh -12.3 and PrP 5UTR inh -4.6.
Screening Cc1ccc(-c2cc(=O)c3cc(F)ccc3[nH]2)cc1 returned PfHsp40 yeast -1.0, BJeLR lethal 3.0, RecA intein inh -1.4, PrPC TRFRET 3.6, PriA SSB inh 13.4 and PrP 5UTR inh -40.8.
For COc1ccc(/C=C/C(=O)c2ccc([N+](=O)[O-])o2)cc1OC the results were BJeLR lethal 69.8*, RecA intein inh -25.1, PrPC TRFRET -6.1 and PriA SSB inh 4.4.
For Cn1nnnc1Sc1ncnc2scc(-c3ccc(F)cc3)c12 the results were PfHsp40 yeast 0.5, BJeLR lethal 2.9, RecA intein inh 32.4*, PrPC TRFRET -3.7, PriA SSB inh -5.4 and PrP 5UTR inh -28.3.
For CCOC(=O)c1cccc(NC(=O)c2scc(-c3ccc(Cl)cc3)c2-n2cccc2)c1 the results were PriA SSB inh -33.0.
`O=C(NCC1CCN(C(=O)c2ccncc2)CC1)c1ccccc1C(F)(F)F` gave PriA SSB inh -1.0.
CCOc1ccccc1CCC(=O)NCc1cncc(-c2cccs2)c1 was read as PriA SSB inh -7.0.
`CCCN(CCC)c1ccc(C(=S)N2CCNCC2)cc1` gave PriA SSB inh 36.0*.
For Oc1ccc(Cl)cc1Cc1cc(Cl)ccc1O the results were PfHsp40 yeast 234.1*, BJeLR lethal 2.5, RecA intein inh 13.5, PrPC TRFRET 1.4, PriA SSB inh 4.5 and PrP 5UTR inh -3.3.
Screening Clc1ccc(OCc2nc(-c3ccncc3)no2)c(Br)c1 returned PfHsp40 yeast 596.7*, BJeLR lethal -2.2, RecA intein inh 12.9, PrPC TRFRET 6.5, PriA SSB inh -17.7 and PrP 5UTR inh -88.1.
For Cn1c(SCC(=O)NCCc2ccccc2)ncc(C(=O)Nc2ccccc2)c1=O the results were PfHsp40 yeast 2.0, BJeLR lethal -1.9, RecA intein inh 4.2, PrPC TRFRET -5.2, PriA SSB inh 0.5 and PrP 5UTR inh -19.7.
For CC(C)(C)OC(=O)NCCCCCNC(=O)c1nc[nH]c1C(=O)NCc1ccc(CNC(=O)OC(C)(C)C)cc1 the results were PfHsp40 yeast 2.9, PrPC TRFRET 24.6*, PriA SSB inh -4.7 and PrP 5UTR inh -5.7.
CC(C)(C)c1cc(NCCCn2ccnc2)n2ncc(-c3ccc(Cl)cc3)c2n1 was read as PfHsp40 yeast 70.3*, BJeLR lethal -7.1, RecA intein inh 17.5, PrPC TRFRET 2.3, PriA SSB inh -34.9 and PrP 5UTR inh -64.3.
For O=C1C[C@H](c2nc(-c3ccc(C(F)(F)F)cc3)no2)CN1c1ccc2c(c1)OCCO2 the results were PriA SSB inh 1.0.
For O=[N+]([O-])c1cc(CN2CCN(Cc3ccccc3)CC2)ccc1Sc1ccc(Cl)cc1 the results were PriA SSB inh 57.9*.
Screening C#CCOCCOCCOCCNc1nc(N2CCN(C(=O)CCCCCCCCCCNC(=O)[C@@H](CCSC)n3cc(CCO)nn3)CC2)nc(N2CCN(C(=O)CCCCCCCCCCNC(=O)[C@H](CO)n3cc(CCCCCN)nn3)CC2)n1 returned PfHsp40 yeast 84.5*, PriA SSB inh 25.2 and PrP 5UTR inh -19.0.
For CCC(=C(c1ccc(OC)cc1)c1ccc(OC)cc1)c1cn(CC(O)CN2CCN(C)CC2)c2ccccc12 (stereo unspecified) the results were PfHsp40 yeast 0.7, PrPC TRFRET -22.5, PriA SSB inh 55.5* and PrP 5UTR inh -27.2.
Screening CC(=O)NC1=C(NC2CCS(=O)(=O)C2)C(=O)c2ccccc2C1=O (stereo unspecified) returned PfHsp40 yeast 2.9, BJeLR lethal 14.6, RecA intein inh 20.1, PrPC TRFRET -51.1, PriA SSB inh -5.3 and PrP 5UTR inh -31.7.
For Cc1ccc(C(=O)N/C(=C\c2ccco2)C(=O)NCCCn2ccnc2)cc1C the results were PfHsp40 yeast -0.4, BJeLR lethal 0.4, RecA intein inh 4.5, PrPC TRFRET 0.2, PriA SSB inh 86.0* and PrP 5UTR inh -10.8.
